This is an account of results in PubChem BioAssay (Tox21).

The source made the active and inactive calls. Calls follow the shape of the dose curve; as a rule, active = well fitted curve in the direction sought with a large enough effect in the repeat runs; inconclusive = weak or mixed curves; inactive = flat fitted curve, though single readings scatter.
% is scaled to controls: 0 for no effect and ±100 for the full control effect.

The first test is described as follows: qHTS assay to test for compound auto fluorescence at 590 nm (red) in HEK293 cell free culture (AID 720683). The note with it: cell-free medium autofluorescence, Ex540/Em590 red; series mostly up to 91.3 µM; fluorescence, % of fluorescent control: at the top concentration. In outline: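 Tox21 10K library compounds were pinned into cell-free DMEM with 10% FBS and fluorescence was read at excitation 540 nm. Activity is expressed as Rose Bengal sodium equivalency.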
`CCN(CC)CCN1C(=O)CN=C(c2ccccc2F)c2cc(Cl)ccc21`: the “fluorescence, % of fluorescent control” value was -0.0536% [at 46 µM] (inactive).
With `Cc1cccc(Cc2cnc[nH]2)c1C`, the “fluorescence, % of fluorescent control” value is 0.112% [at 46 µM] (inactive).
Consider `O=NN(CCO)CCO`, for which the “fluorescence, % of fluorescent control” value is 0.144% (inactive).
As for `Cc1ccc2cc3c(ccc4ccccc43)c3c2c1CC3`, the “fluorescence, % of fluorescent control” value was -0.245% [at 46 µM] (inactive).
For `CSC(C)(C)/C=N/O`, the “fluorescence, % of fluorescent control” value was -0.0007% (inactive).
On to `CC(Cl)CCl` (stereo not drawn), for which the “fluorescence, % of fluorescent control” value was -0.467% (inactive).
Turning to `CNC(C)(C)Cc1ccccc1`, the fluorescence, % of fluorescent control was -0.277% [at 18.6 µM] (inactive).

The nature of another test: qHTS assay to test for compound auto fluorescence at 590 nm (red) in HepG2 cell free culture (AID 720684). The following applies: cell-free medium autofluorescence, red 540/590 nm; series mostly up to 91.3 µM; fluorescence, % of Rose Bengal: at the top concentration. In outline: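 Measured in medium alone (MEM containing 10% FBS) following pintool addition of compound; emission at 590 nm with 540 nm excitation, referenced to Rose Bengal sodium.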
Turning to `O=c1c2ccccc2c(=O)c2c1cc(Cl)c1[nH]c3c([nH]c12)c(Cl)cc1c(=O)c2ccccc2c(=O)c13`, the “fluorescence, % of Rose Bengal” value was -0.005% (inactive).
In the case of `CCN(CC)CCN1C(=O)CN=C(c2ccccc2F)c2cc(Cl)ccc21`, the “fluorescence, % of Rose Bengal” value was -0.295% [at 46 µM] (inactive).
Regarding `CNC(=O)O/N=C(\C)C(C)S(C)(=O)=O` (stereo not drawn), the “fluorescence, % of Rose Bengal” value was 0.222% [at 920 µM] (inactive).
The same measure, in the same setting: next, `CCCCCCC[CH2][Sn]([Cl])([Cl])[CH2]CCCCCCC`: 0.101% (inactive).
Take `O=C(NC(=O)c1c(F)cccc1F)Nc1ccc(Oc2ccc(C(F)(F)F)cc2Cl)cc1F`: the “fluorescence, % of Rose Bengal” value was -0.0541% (inactive).
`CN(C)C(=S)SSC(=S)N(C)C`: the outcome was inactive.
As for `Nc1nc(N)nc(Cl)n1`, the “fluorescence, % of Rose Bengal” value was -0.032% (inactive).
For the compound `Cc1cccc(Cc2cnc[nH]2)c1C`, the “fluorescence, % of Rose Bengal” value is -0.392% [at 46 µM] (inactive).
The same measure, in the same setting: next, `O=NN(CCO)CCO`: -0.101% (inactive); `C=CC(=O)[O][Sn]([CH2]CCC)([CH2]CCC)[CH2]CCC`: -0.366% (inactive); `CSSC`: 0.349% [at 95.7 µM] (inactive).
Still for that read-out and setting: with `CCC[CH2][Sn]([CH2]CCC)([CH2]CCC)[CH2]CCC` the figure was -0.0171% (inactive); with `CCCCON=O`, -0.0466% [at 95.7 µM] (inactive).
Regarding `CNC(=O)Oc1cc(C)cc(C(C)C)c1`, the “fluorescence, % of Rose Bengal” value is -0.0855% (inactive).
With `CCc1cccc(C)c1N(C(=O)CCl)[C@@H](C)COC`, the “fluorescence, % of Rose Bengal” value is 0.167% (inactive).
On to `NC(=O)C(Cl)Cl`, for which the “fluorescence, % of Rose Bengal” value was 0.0643% (inactive).
`CN1C(=O)[C@@H](NC(=O)c2cc3ccccc3[nH]2)N=C(c2ccccc2)c2ccccc21`: the “fluorescence, % of Rose Bengal” value was -0.123% [at 46 µM] (inactive).
`CCCCc1ccccc1`: the “fluorescence, % of Rose Bengal” value is -0.0033% (inactive).
As for `Clc1ccc(C(Cl)(Cl)Cl)cc1Cl`, the “fluorescence, % of Rose Bengal” value is 0.227% (inactive).
On the same count and under the same terms, with `CCn1cc[n+](C)c1` (tested in a mixture with another compound) the figure was -0.108% (inactive); with `CCCCC(CC)COC(=O)c1ccccc1C(=O)OCC(CC)CCCC` (stereo not drawn), -0.36% (inactive).
The same measure, in the same setting: with `CNC(=O)CSP(=O)(OC)OC` the figure was -0.0041% (inactive).
On the same count and under the same terms, next, `[Cl][Hg][c]1ccccc1`: -0.0149% (inactive); `ClCBr`: -0.274% [at 95.7 µM] (inactive); `Cc1ccc2cc3c(ccc4ccccc43)c3c2c1CC3`: 0.077% [at 46 µM] (inactive).
As for `CSC(C)(C)/C=N/O`, the “fluorescence, % of Rose Bengal” value was -0.0325% (inactive).
The same measure, in the same setting: with `CCNS(=O)(=O)C(F)(F)C(F)(F)C(F)(F)C(F)(F)C(F)(F)C(F)(F)C(F)(F)C(F)(F)F` the figure was -0.0245% (inactive).
As to `CCOP(=S)(NC(C)C)Oc1ccccc1C(=O)OC(C)C` (stereo not drawn), the “fluorescence, % of Rose Bengal” value was -0.0026% (inactive).
As for `CC(Cl)CCl` (stereo not drawn), the “fluorescence, % of Rose Bengal” value was -0.134% (inactive).
For the compound `CCOP(=O)(OCC)Oc1nc(Cl)c(Cl)cc1Cl`, the “fluorescence, % of Rose Bengal” value is -0.0347% (inactive).
Consider `CNC(C)(C)Cc1ccccc1`, for which the fluorescence, % of Rose Bengal was -0.143% [at 18.6 µM] (inactive).
As for `C[N+]1(C)[C@@H]2CC[C@H]1CC(OC(=O)C(CO)c1ccccc1)C2` (stereo partly drawn), the call was inactive.
`C=CC(=C)C`: the “fluorescence, % of Rose Bengal” value was 0.0989% (inactive).
Consider `Cc1cnc2c(C(=O)O)c(Cl)ccc2c1`, for which the “fluorescence, % of Rose Bengal” value is -0.0933% (inactive).

A short description of another test: qHTS assay to test for compound auto fluorescence at 460 nm (blue) in HepG2 cell free culture (AID 720685). The note with it: Cell-free culture medium, blue autofluorescence 405/460 nm; series mostly up to 91.3 µM; fluorescence, % of fluorescent control: at the top concentration. In outline: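 Compound (23 nL) or DMSO pinned into cell-free MEM with 10% FBS; blue fluorescence read at 405/460 nm excitation/emission, expressed as auto-fluorescence equivalency to triamterene.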
`O=c1c2ccccc2c(=O)c2c1cc(Cl)c1[nH]c3c([nH]c12)c(Cl)cc1c(=O)c2ccccc2c(=O)c13`: the “fluorescence, % of fluorescent control” value was 0.633% (inactive).
For `CCN(CC)CCN1C(=O)CN=C(c2ccccc2F)c2cc(Cl)ccc21`, the “fluorescence, % of fluorescent control” value was -0.0893% [at 46 µM] (inactive).
For `CNC(=O)O/N=C(\C)C(C)S(C)(=O)=O` (stereo not drawn), the “fluorescence, % of fluorescent control” value was -0.0159% [at 920 µM] (inactive).
With `CCCCCCC[CH2][Sn]([Cl])([Cl])[CH2]CCCCCCC`, the “fluorescence, % of fluorescent control” value was 0.254% (inactive).
For `O=C(NC(=O)c1c(F)cccc1F)Nc1ccc(Oc2ccc(C(F)(F)F)cc2Cl)cc1F`, the “fluorescence, % of fluorescent control” value is -0.0356% (inactive).
Take `CN(C)C(=S)SSC(=S)N(C)C`: the Potency entry is “inactive”.
As for `Nc1nc(N)nc(Cl)n1`, the “fluorescence, % of fluorescent control” value is 0.106% (inactive).
As for `Oc1cc(Cl)c(Cl)c(Cl)c1Cl`, the “fluorescence, % of fluorescent control” value is -0.116% (inactive).
`O=[N+]([O-])c1ccc(Cl)c(Cl)c1Cl`: the “fluorescence, % of fluorescent control” value was -0.129% (inactive).
Regarding `Cc1cccc(Cc2cnc[nH]2)c1C`, the “fluorescence, % of fluorescent control” value is 0.0021% [at 46 µM] (inactive).
As for `O=NN(CCO)CCO`, the “fluorescence, % of fluorescent control” value is -0.0027% (inactive).
For the compound `C=CC(=O)[O][Sn]([CH2]CCC)([CH2]CCC)[CH2]CCC`, the “fluorescence, % of fluorescent control” value is 0.0896% (inactive).
Still for that read-out and setting: with `CSSC` the figure was 0.0041% [at 95.7 µM] (inactive); with `CCC[CH2][Sn]([CH2]CCC)([CH2]CCC)[CH2]CCC`, 0.0533% (inactive); with `CCCCON=O`, 0.0751% [at 95.7 µM] (inactive).
Consider `CNC(=O)Oc1cc(C)cc(C(C)C)c1`, for which the “fluorescence, % of fluorescent control” value was 0.0306% (inactive).
For `CCc1cccc(C)c1N(C(=O)CCl)[C@@H](C)COC`, the “fluorescence, % of fluorescent control” value is 0.0699% (inactive).
As for `NC(=O)C(Cl)Cl`, the “fluorescence, % of fluorescent control” value is -0.017% (inactive).
Take `CN1C(=O)[C@@H](NC(=O)c2cc3ccccc3[nH]2)N=C(c2ccccc2)c2ccccc21`: the “fluorescence, % of fluorescent control” value is 0.007% [at 46 µM] (inactive).
As to `O=C(N[C@@H]1N=C(c2ccccc2F)c2cccc3c2N(CC3)C1=O)c1cc2ccccc2[nH]1`, the “fluorescence, % of fluorescent control” value was 0.102% [at 46 µM] (inactive).
Still for that read-out and setting: with `CCCCc1ccccc1` the figure was 0.4% (inactive).
Consider `Clc1ccc(C(Cl)(Cl)Cl)cc1Cl`, for which the “fluorescence, % of fluorescent control” value is 0.0504% (inactive).
For `CCn1cc[n+](C)c1` (tested in a mixture with another compound), the “fluorescence, % of fluorescent control” value is -0.0561% (inactive).
For `CCCCC(CC)COC(=O)c1ccccc1C(=O)OCC(CC)CCCC` (stereo not drawn), the “fluorescence, % of fluorescent control” value is -0.203% (inactive).
As to `CNC(=O)CSP(=O)(OC)OC`, the “fluorescence, % of fluorescent control” value was -0.0768% (inactive).
As for `[Cl][Hg][c]1ccccc1`, the “fluorescence, % of fluorescent control” value was 0.0304% (inactive).
As for `ClCBr`, the “fluorescence, % of fluorescent control” value was 0.07% [at 95.7 µM] (inactive).
With `Cc1ccc2cc3c(ccc4ccccc43)c3c2c1CC3`, the “fluorescence, % of fluorescent control” value is 0.407% [at 46 µM] (inactive).
Same read-out and setting: next, `CSC(C)(C)/C=N/O`: 0.0483% (inactive); `CCNS(=O)(=O)C(F)(F)C(F)(F)C(F)(F)C(F)(F)C(F)(F)C(F)(F)C(F)(F)C(F)(F)F`: -0.0278% (inactive); `CCOP(=S)(NC(C)C)Oc1ccccc1C(=O)OC(C)C` (stereo not drawn): 0.0572% (inactive).
Still for that read-out and setting: next, `CC(Cl)CCl` (stereo not drawn): -0.0069% (inactive); `CCOP(=O)(OCC)Oc1nc(Cl)c(Cl)cc1Cl`: -0.154% (inactive).
Turning to `CNC(C)(C)Cc1ccccc1`, the fluorescence, % of fluorescent control is -0.0785% [at 18.6 µM] (inactive).
Turning to `C[N+]1(C)[C@@H]2CC[C@H]1CC(OC(=O)C(CO)c1ccccc1)C2` (stereo partly drawn), the Potency result is “inactive”.
Consider `C=CC(=C)C`, for which the “fluorescence, % of fluorescent control” value is 0.0051% (inactive).
Same read-out and setting: with `Cc1cnc2c(C(=O)O)c(Cl)ccc2c1` the figure was -0.0691% (inactive).
